This is a sample that favours compounds with a hit; in the whole collection about 9.2% have one here.
ELG1 genotoxic – induces genotoxicity in HEK293T cells with luciferase-tagged ELG1; HEK293T ELG1-luciferase reporter, luminescence, 16 h; Potency, µM (doses to about 46 µM), usual class: activators; hit rate 1.3% among 330,000; note: nearly all actives have a fitted effect of over 60% in size
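HEK293T cells expressing luciferase-tagged ELG1 were exposed to compound or DMSO vehicle for 16 hr at 37 °C and 5% CO2. Luciferase activity was then measured with ONE-Glo after 30 min at room temperature.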
FLuc counter – counter-screen for miR-21 project: firefly luciferase inhibitors or activators | purified FLuc, Km substrates, luminescence inhibition | Potency, µM (top dose mostly 57.5 µM), actives largely listed as inhibitors | hit rate 6.9% among 360,000; note: nearly all actives have a fitted effect of over 55% in size
Target sequence (P08659 whole entry, looked up): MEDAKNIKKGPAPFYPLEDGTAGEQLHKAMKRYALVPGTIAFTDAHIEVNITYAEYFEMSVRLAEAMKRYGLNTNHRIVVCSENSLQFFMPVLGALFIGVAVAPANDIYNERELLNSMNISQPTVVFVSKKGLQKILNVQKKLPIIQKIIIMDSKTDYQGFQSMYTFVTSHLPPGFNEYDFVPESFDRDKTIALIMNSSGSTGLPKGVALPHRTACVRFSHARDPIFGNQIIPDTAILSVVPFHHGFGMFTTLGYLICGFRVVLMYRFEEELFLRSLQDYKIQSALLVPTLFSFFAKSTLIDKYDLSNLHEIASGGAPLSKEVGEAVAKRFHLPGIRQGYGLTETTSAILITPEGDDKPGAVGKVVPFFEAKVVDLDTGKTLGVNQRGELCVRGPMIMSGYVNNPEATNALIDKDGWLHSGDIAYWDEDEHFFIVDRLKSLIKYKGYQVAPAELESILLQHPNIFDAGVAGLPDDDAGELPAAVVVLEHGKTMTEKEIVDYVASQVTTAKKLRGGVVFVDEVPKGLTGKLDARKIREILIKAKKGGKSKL
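Purified P. pyralis luciferase, 10 nM final, with Km-level 10 uM D-luciferin and 10 uM ATP in 50 mM Tris acetate pH 7.5, 10 mM Mg acetate, 0.01% Tween-20, 0.05% BSA; 6-point qHTS titration about 60 µM downward; luminescence read.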
Rab9 promoter act – activators of Rab9 promoter; Huh7 Rab9 promoter-luciferase reporter, luminescence, 24 h; Potency, µM (doses to about 9.22 µM), most hits filed as activators; hit rate 2.8% among 320,000; AID 485297; note: nearly all actives have a fitted effect of over 60% in size
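Luciferase signal after 10 min detection reagent at ambient indicates Rab9 promoter upregulation; stably transfected Huh7 cells were treated 24 h with compound in DMSO at 37 °C, 5% CO2.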
SMN2 splice up – enhancers of SMN2 splice variant expression | hit rate 2.8% among 210,000 | Potency, µM (titrated, usually from 46.1 µM), most hits filed as activators | HEK293 SMN2-luciferase splicing reporter, luminescence, 30-36 h; note: nearly all actives have a fitted effect of over 55% in size
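qHTS luciferase splicing reporter: luminescence rises when SMN2 exon 7 is included in transfected HEK293 cells. Compound exposure lasted 30-36 h at 37C, with 4.5 mM final sodium butyrate as control, followed by a ONE-Glo read.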
ELG1 repair inh – blocks ELG1-dependent DNA repair in HEK293T cells. Potency, µM (highest dose often 46.1 µM), most hits filed as inhibitors. HEK293T ELG1-luciferase reporter, luminescence, 16 h; DNA damage induced by 5-fluorouridine. hit rate 2.3% among 330,000; note: nearly all actives have a fitted effect of over 55% in size
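Luminescence from the luciferase reporter, measured 30 min after ONE-Glo reagent at room temperature, was the read-out. Beforehand, 2,000 cells per well were exposed for 16 hr at 37 °C to 5-fluorouridine together with compound or vehicle.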
NPC1 prom act – NPC1 promoter activation; Huh7 NPC1 promoter luciferase reporter, 24 h; Potency, µM (series often up to 9.22 µM), usual class: activators; hit rate 2.4% among 320,000; AID 485313; note: nearly all actives have a fitted effect of over 60% in size
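Cells: Huh7 expressing luciferase under the NPC1 promoter, 1500/well. Seeded 2 h, compound added, incubated 24 h at 37 °C. Luciferase reagent, 10 min ambient, then luminescence.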
Of the large screens only hits and unclear results are named; the others gave an inactive call. Calls come from the whole dose curve; as a rule, active = well fitted curve in the direction sought with a large enough effect; inconclusive = small, poorly fitted or top-dose-only effect, or another doubt; inactive = no such curve, though single readings can be large; an effect the other way counts as inactive or inconclusive.

Cn1c(C(=O)Nc2ccc3c(c2)OCO3)cc2sccc21	ELG1 genotoxic inconclusive, FLuc counter 3.4µM, Rab9 promoter act 1.6µM, SMN2 splice up 13µM, ELG1 repair inh inconclusive, NPC1 prom act 1.4µM
O=C(O)C12CC3(C(=O)O)CC(C(=O)O)(CC(C(=O)O)(C1)C3=O)C2=O	none (no result: ELG1 genotoxic, FLuc counter, Rab9 promoter act, ELG1 repair inh, NPC1 prom act)
COc1cccc(-c2nn(-c3ccccc3)cc2/C=C(/NC(=O)c2ccccc2)C(=O)O)c1	FLuc counter 26.9µM, ELG1 repair inh inconclusive (no result: SMN2 splice up)
CCCn1c(C)nc2c(NCCOC)nc(C)nc21	none (no result: ELG1 genotoxic, FLuc counter, Rab9 promoter act, ELG1 repair inh, NPC1 prom act)
COc1cccc(/C=N/NC(=O)CNC(=O)c2ccco2)c1O	FLuc counter inconclusive, ELG1 repair inh 8.2µM (no result: SMN2 splice up)
O=C(/C=C/c1cccc(Cl)c1)c1nc2ccccc2[nH]1	FLuc counter 2.7µM, ELG1 repair inh inconclusive
Cc1ccc(CNS(=O)(=O)c2ccc(CN3C(=O)c4cccnc4C3=O)cc2)o1	none (no result: SMN2 splice up)
CCCCc1ccc(NC(=O)Nc2cnccn2)cc1	FLuc counter inconclusive, ELG1 repair inh inconclusive (no result: SMN2 splice up)
Cc1cc(C)c(C(=O)CN2C(=O)NC3(CCCCC3)C2=O)cc1C	Rab9 promoter act inconclusive, ELG1 repair inh inconclusive
O=C(Nc1ccon1)c1cc(-c2ccccc2)nc2ccccc12	none
Cc1ccccc1N=C/C=C1/C=C(c2ccccc2)OC(C)(C)O1	ELG1 repair inh 13µM
Cc1ccc(/C=N/NC(=O)c2cc(-c3ccc(C)o3)[nH]n2)cc1	FLuc counter inconclusive, ELG1 repair inh inconclusive (no result: SMN2 splice up)
Cc1ccc(OCCSc2ncccn2)c(C)c1	ELG1 genotoxic inconclusive, FLuc counter 2.13µM, Rab9 promoter act 0.501µM, SMN2 splice up 3.16µM, ELG1 repair inh inconclusive, NPC1 prom act 0.631µM
COc1ccccc1NC(=O)CCNS(=O)(=O)c1ccc2c(c1)CCN2C(C)=O	none (no result: SMN2 splice up)
Cc1ccc2c(c1)COc1c3ccc(C(=O)NCCO)cc3nn1-2	ELG1 genotoxic 15µM, FLuc counter 4.8µM, Rab9 promoter act 1µM, ELG1 repair inh inconclusive, NPC1 prom act 1.1µM (no result: SMN2 splice up)
Cc1ccc(NC(=O)CN2C(=O)S/C(=C\c3ccc(-c4cccc(C(=O)O)c4C)o3)C2=O)cc1C	FLuc counter inconclusive
Cc1ccc(N2CN=C(c3ccccc3)NC2=S)cc1	ELG1 genotoxic 15µM, FLuc counter 9.5µM, Rab9 promoter act inconclusive, ELG1 repair inh inconclusive, NPC1 prom act inconclusive
COc1ccc(-c2cccc(NC(=O)COc3ccc(Cl)cc3)c2)nn1	FLuc counter 21µM (no result: SMN2 splice up)
Cc1cccc(-n2c(-c3ccccc3)cn3c4c(=O)[nH]c(=O)n(C)c4nc23)c1	SMN2 splice up inconclusive (no result: ELG1 genotoxic, Rab9 promoter act, ELG1 repair inh, NPC1 prom act)
CS(=O)(=O)Nc1ccc(C(=O)NCCc2ccccc2)cc1	ELG1 genotoxic inconclusive, FLuc counter inconclusive, Rab9 promoter act 2µM, SMN2 splice up 11µM, ELG1 repair inh inconclusive, NPC1 prom act inconclusive
Cc1ccc(N=Nc2ccc(O)c(/C=N\NC(=O)c3ccc(N)cc3)c2)cc1C	ELG1 genotoxic inconclusive, FLuc counter inconclusive, Rab9 promoter act 2.8µM, NPC1 prom act 1.4µM
CC1CN(c2cc(-c3ccccc3)c3ccccc3n2)CC(C)O1 (centres undefined)	none
O=C(c1cc(-c2cccs2)on1)N1CCOCC1	ELG1 genotoxic inconclusive, FLuc counter 19µM, Rab9 promoter act inconclusive, SMN2 splice up inconclusive, ELG1 repair inh inconclusive, NPC1 prom act 2.82µM
O=C1CCC(C(=O)Nc2cccc(Oc3ccccc3)c2)=NN1	none
C/C(=N\NC(=O)CCc1ccc(S(=O)(=O)N2CCOCC2)cc1)c1ccc(Br)cc1	none
COc1ccc(S(=O)(=O)N(C)C)cc1NCC(=O)Nc1ccc(Br)c(C)c1	ELG1 repair inh inconclusive
COc1ccc(C2C(=O)c3ccccc3C2=O)cc1OC	FLuc counter 8.5µM, Rab9 promoter act inconclusive, ELG1 repair inh inconclusive (no result: SMN2 splice up)
O=S(=O)(Nc1ccc(-c2ccc(N3CCOCC3)nn2)cc1)c1ccc(Cl)c(Cl)c1	FLuc counter 24µM (no result: SMN2 splice up)
O=C(/C(=C\c1ccccc1)c1nc2ccccc2[nH]1)c1ccc(Cl)cc1	ELG1 genotoxic inconclusive, Rab9 promoter act inconclusive, ELG1 repair inh inconclusive, NPC1 prom act 2.8µM
CC(=O)[C@H]1CC[C@H]2C3CC=C4C[C@@H](O)CC[C@]4(C)C3CC[C@]12C (some centres undefined)	none (no result: ELG1 genotoxic, FLuc counter, Rab9 promoter act, ELG1 repair inh, NPC1 prom act)
